From PubChem BioAssay
Values joined by “and” are separate entries in the source; they are usually repeats but may differ in a detail not shown here. Equal values may be shown once.

Legend:
[1] = tested on: Botulinum neurotoxin type F light chain protease (Clostridium botulinum); assay: Botulinum neurotoxin type F light chain protease inhibition, multiplex microsphere flow cytometry, validation set (AID 588459); conditions: multiplex microsphere protease substrate cleavage assay, at 10 µM, hits give high values
[2] = target: Botulinum neurotoxin type A (Clostridium botulinum) (UniProt P0DPI0); assay: BoNT/A light chain protease inhibitors, biochemical, multiplex microsphere flow cytometry, validation set (AID 588460); conditions: at 10 µM, hits give high values
Chain of Botulinum neurotoxin type A (Clostridium botulinum) (P0DPI0 whole entry, looked up): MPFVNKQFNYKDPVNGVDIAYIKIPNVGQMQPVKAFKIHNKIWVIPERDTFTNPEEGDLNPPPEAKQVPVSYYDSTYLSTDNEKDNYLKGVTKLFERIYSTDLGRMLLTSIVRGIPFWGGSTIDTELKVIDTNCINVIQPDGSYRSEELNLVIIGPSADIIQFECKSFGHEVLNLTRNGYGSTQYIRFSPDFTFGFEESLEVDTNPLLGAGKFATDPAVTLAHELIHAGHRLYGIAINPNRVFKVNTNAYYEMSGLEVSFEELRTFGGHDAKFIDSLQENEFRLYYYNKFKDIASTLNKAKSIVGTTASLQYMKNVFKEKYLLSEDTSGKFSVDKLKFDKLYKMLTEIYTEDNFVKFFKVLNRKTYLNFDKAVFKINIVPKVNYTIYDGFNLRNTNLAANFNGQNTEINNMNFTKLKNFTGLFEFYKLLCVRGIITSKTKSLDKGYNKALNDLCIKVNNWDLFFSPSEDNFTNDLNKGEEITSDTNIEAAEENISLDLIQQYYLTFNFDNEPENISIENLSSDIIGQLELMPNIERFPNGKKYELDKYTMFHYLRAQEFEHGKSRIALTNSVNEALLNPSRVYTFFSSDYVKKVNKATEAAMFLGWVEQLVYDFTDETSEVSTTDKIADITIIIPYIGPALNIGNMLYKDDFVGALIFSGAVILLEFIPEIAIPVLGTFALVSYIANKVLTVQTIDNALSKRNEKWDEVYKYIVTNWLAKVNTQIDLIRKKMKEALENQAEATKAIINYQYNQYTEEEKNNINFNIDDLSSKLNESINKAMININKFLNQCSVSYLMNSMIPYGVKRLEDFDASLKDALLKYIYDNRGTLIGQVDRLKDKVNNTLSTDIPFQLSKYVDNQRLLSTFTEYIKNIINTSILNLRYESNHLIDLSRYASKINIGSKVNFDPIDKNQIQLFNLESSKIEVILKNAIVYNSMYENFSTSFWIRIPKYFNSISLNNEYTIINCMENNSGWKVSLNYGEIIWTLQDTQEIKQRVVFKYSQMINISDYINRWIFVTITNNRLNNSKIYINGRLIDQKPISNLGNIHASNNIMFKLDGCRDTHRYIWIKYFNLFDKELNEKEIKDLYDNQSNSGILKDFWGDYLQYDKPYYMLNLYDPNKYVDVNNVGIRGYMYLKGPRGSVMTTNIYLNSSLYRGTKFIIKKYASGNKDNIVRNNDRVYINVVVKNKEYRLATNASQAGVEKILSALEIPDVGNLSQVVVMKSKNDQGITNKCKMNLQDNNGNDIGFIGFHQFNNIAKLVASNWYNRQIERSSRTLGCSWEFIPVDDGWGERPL

[3] = target: Lethal factor (Bacillus anthracis) (UniProt P15917); assay: Lethal factor protease inhibitors, Bacillus anthracis, multiplex microsphere cleavage assay, validation set (AID 588461); conditions: flow cytometry, at 10 µM, hits give high values
Chain of Lethal factor (Bacillus anthracis) (P15917 whole entry, looked up): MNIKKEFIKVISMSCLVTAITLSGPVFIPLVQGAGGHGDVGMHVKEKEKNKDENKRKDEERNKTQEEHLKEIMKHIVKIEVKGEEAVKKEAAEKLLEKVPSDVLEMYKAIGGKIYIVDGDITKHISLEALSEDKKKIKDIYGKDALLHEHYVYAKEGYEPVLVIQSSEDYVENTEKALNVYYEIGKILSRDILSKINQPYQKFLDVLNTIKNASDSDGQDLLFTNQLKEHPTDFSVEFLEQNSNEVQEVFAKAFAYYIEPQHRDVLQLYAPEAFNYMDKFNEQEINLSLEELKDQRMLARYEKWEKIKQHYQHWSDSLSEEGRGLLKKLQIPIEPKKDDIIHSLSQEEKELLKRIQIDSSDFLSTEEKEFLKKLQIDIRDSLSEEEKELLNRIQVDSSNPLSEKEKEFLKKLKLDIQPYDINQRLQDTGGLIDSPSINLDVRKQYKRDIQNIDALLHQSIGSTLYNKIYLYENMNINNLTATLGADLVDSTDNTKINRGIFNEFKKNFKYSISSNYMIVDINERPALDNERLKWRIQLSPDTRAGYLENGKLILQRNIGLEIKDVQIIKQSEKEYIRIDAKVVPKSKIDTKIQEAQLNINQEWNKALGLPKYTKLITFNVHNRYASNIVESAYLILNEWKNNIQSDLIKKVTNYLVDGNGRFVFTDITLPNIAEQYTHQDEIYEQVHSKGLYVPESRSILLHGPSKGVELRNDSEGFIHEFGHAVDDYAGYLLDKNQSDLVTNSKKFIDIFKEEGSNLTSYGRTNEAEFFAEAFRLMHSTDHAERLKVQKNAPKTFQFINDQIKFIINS

Measured: inhibition

COC(=O)c1ccc(NC(=O)c2ccccc2SC)cc1
inactive: [1] -4.7% | [2] -0.2% | [3] -5.4%

CN(C)CCN(Cc1ccccc1)c1ccccn1
inactive: [1] 2.2% | [2] 0% | [3] -0.2%

CC1(C)O[C@@H]2C[C@H]3[C@@H]4CCC5=CC(=O)C=C[C@]5(C)[C@@]4(F)[C@@H](O)C[C@]3(C)[C@]2(C(=O)CO)O1
inactive: [1] -2.6% | [2] -3.3% | [3] -3.9%

Cc1nc(NC(CC(C)C)C(=O)O)c2nc(C)oc2n1 (centres undefined)
inactive: [1] 1.1% | [2] 1.1% | [3] -5.4%

O=C1CC(c2ccc(O)cc2)Oc2cc(O)cc(O)c21 (centres undefined)
inactive: [1] -2.6% | [2] -1.8% | [3] -0.4%

C[C@]12CCC(=O)C=C1CC[C@@H]1[C@@H]2C(=O)C[C@@]2(C)[C@H]1CC[C@]2(O)C(=O)CO
inactive: [1] -4.6% | [2] -1.7% | [3] -0.3%

C#CCN1C(=O)C(O)(c2c(C)[nH]c3ccccc23)c2ccccc21 (centres undefined)
inactive: [1] 0.4% | [2] 0.5% | [3] -3.2%

C=CCc1cc(Cl)ccc1OCCOCCN(C)C
inactive: [1] -0.1% | [2] -1.3% | [3] -1.2%

COc1ccc2nc(Nc3nc(CSc4ccc(C)cc4)cc(=O)[nH]3)nc(C)c2c1
inactive: [1] 0.6% | [2] -0.3% | [3] 2%

O=c1ccc2c(o1)/C(=C/C=C(Cl)Cl)CCC2
inactive: [1] -0.9% | [2] -0.6% | [3] -2%

CC(C)(C)N1NC2(CCCCC2)NC1=S
inactive: [1] 4.9% | [2] -1.4% | [3] -1.4%

CCOC(=O)c1cnc2ccccc2c1NCCO
inactive: [1] -1.1% | [2] 0% | [3] 5.8%

O=C(NC(Nc1ccccn1)C(Cl)(Cl)Cl)c1ccccc1 (centres undefined)
inactive: [1] -7.2% | [2] -1.5% | [3] 0.6%

Cn1c(=O)c(C(=O)NCCO)c(O)c2ccccc21
inactive: [1] 0.4% | [2] -0.1% | [3] -2.2%

CCCCOc1cc(C(=O)NCCN(CC)CC)c2ccccc2n1
inactive: [1] 8.5% and -0.1% | [2] 1.5% and -0.6% | [3] -1.9% and 2.1%

COc1ccc2[nH]c(=O)c(CN(C(=O)c3ccco3)C(C)C)cc2c1
inactive: [1] 0.1% | [2] 1% | [3] 2.1%

COc1cccc(OCc2nnc(-c3cccs3)o2)c1
inactive: [1] 1.2% | [2] -0.7% | [3] 1.3%

N/C(=N\OC(=O)c1cccc(Br)c1)c1ccncc1
inactive: [1] 0.8% | [2] 0.4% | [3] -3.1%

OCCN(CCO)c1nc(N2CCCCC2)c2nc(N(CCO)CCO)nc(N3CCCCC3)c2n1
inactive: [1] 4.8% | [2] 0.9% | [3] 8.5%

CC12CCC(C(=O)Nc3ccccc3Br)(C/C1=N\O)C2(C)C (centres undefined)
inactive: [1] -3.6% | [2] -0.7% | [3] -6.5%

CC(C)(C)n1c(=O)[nH]c2c(c1=O)CCC2
inactive: [1] 1.8% | [2] -0.4% | [3] -3.9%

COCCOC(=O)C1=C(C)NC(C)=C(C(=O)OC(C)C)C1c1cccc([N+](=O)[O-])c1 (centres undefined)
inactive: [1] -2.2% | [2] -0.7% | [3] -4.8%

CCOc1cc(C=O)ccc1OCCSc1ccc(C)cc1
inactive: [1] 1.3% | [2] 0.4% | [3] -3.6%

O=C(O)c1ccccc1OCCOc1ccccc1
inactive: [1] 3.5% | [2] 2.5% | [3] 7.2%

COc1ccc2c(c1OC)C(=O)OC2C1c2c(cc3c(c2OC)OCO3)CCN1C (centres undefined)
inactive: [1] 0.2% | [2] -0.4% | [3] 0.2%

COc1cc(CNc2nnnn2C)ccc1OCc1ccc(F)cc1Cl
inactive: [1] -4.9% | [2] -0.5% | [3] -1.3%

COc1ccc(CNC(=O)N[C@H](C(=O)O)C(C)C)cc1OC
inactive: [1] -0.7% | [2] -1.2% | [3] -8.3%

COc1ccc(CCN2CCC(Nc3nc4ccccc4n3Cc3ccc(F)cc3)CC2)cc1
inactive: [1] -1.8% | [2] 0.4% | [3] 1.2%
